Cruzain inh Det – blocks cruzain activity in presence of Triton detergent; purified cruzain, Z-FR-AMC fluorescence, 0.01% Triton; P25779; Potency, µM, without a hit: max response, negative = inhibition, usual class: inhibitors; 0.43% of 200,000 active;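 further: plate controls were neutral wells for no effect and buffer without enzyme for full effect; nearly all actives have a fitted effect of over 40% in size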
Target sequence (P25779 123-467 limits assumed): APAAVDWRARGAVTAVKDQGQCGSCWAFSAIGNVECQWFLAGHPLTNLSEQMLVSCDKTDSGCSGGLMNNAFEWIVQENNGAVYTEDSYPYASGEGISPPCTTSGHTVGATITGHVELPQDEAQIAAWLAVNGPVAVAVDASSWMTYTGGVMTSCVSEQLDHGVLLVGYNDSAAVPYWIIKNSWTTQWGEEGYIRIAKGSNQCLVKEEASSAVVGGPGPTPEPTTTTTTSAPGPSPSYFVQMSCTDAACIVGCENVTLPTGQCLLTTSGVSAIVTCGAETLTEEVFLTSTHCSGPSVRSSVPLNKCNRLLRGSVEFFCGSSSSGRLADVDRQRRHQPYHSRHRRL
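Cysteine protease activity tested under reducing, mildly acidic conditions (100 mM sodium acetate pH 5.5, 5 mM DTT) plus 0.01% Triton X-100. Cruzain 1.5 nM; substrate Z-FR-AMC 2 uM; 15 min compound preincubation at room temperature.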
Cruzain inh noDet – cruzain (T. cruzi) inhibition without detergent. P25779. purified cruzain, Z-FR-AMC fluorescence, no detergent. 2.3% of 200,000 active. Potency, µM, without a hit: max response, negative = inhibition, most hits filed as inhibitors;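 further: plate controls were enzyme without inhibitor for no effect and buffer without enzyme for full effect; nearly all actives have a fitted effect of over 40% in size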
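Detergent-free condition (0.00005% Triton X-100) in acetate buffer pH 5.5 with DTT. 1.5 nM enzyme and compound were pre-mixed 15 min, then 2 uM Z-FR-AMC substrate added; reaction progress from fluorescence change between first and third reads (60 s).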
Numbers without * were called inactive; u = inconclusive; ! = not confirmed by another sample. An excerpt weighted towards active compounds, which were near 2.5% of everything screened. The call rests on the fitted dose curve; in most records, active means well fitted curve in the direction sought with a large enough effect; inconclusive means small, poorly fitted or top-dose-only effect, or another doubt; inactive means no such curve, though single readings can be large; an effect the other way counts as inactive or inconclusive. Potency means the concentration at half of the fitted maximal effect.

SMILES | Cruzain inh Det | Cruzain inh noDet
CC(C)(C)C(=O)NCC(c1ccc2c(c1)OCO2)N1CCOCC1 (stereo unspecified) | -1.9% | 8.0%
CCC1CCCCN1C(=O)c1ccc2c(c1)N(Cc1cccc(Cl)c1)C(=O)c1ccccc1S2(=O)=O (stereo unspecified) | -4.3% | -7.6%
CN(C)c1ccc(/C=N\NC(=S)SCN2C(=O)C3CCC(C)(C2=O)C3(C)C)cc1 (stereo unspecified) | 1.9% | 31.6µM*
CC(C)CC(NC(=O)C(CC(C)C)NC(=O)OC(C)(C)C)C(N)=O (stereo unspecified) | u | 15.8µM*
Cc1cccc(NC(=O)Cn2c(=O)n(CCCCCC(=O)NCc3ccc4c(c3)OCO4)c(=O)c3sccc32)c1 | -3.0% | -15.2%
CCCCOc1ccc(C(=O)Nc2ccc3c(c2)CCCN3C(=O)c2cccs2)cc1 | 1.6% | -1.8%
O=C(COC(=O)CNC(=O)c1ccccc1)Nc1ccc(Cl)cc1C(F)(F)F | 15.8µM* | 12.6µM*
Nc1ccc2nn(-c3cccc4ccccc34)nc2c1 | -3.1% | u
CCN(CC)S(=O)(=O)c1ccc(N=Nc2c(C)[nH]n(C(N)=S)c2=O)cc1 | -24.6% | -18.8%
CC1CCN(S(=O)(=O)c2ccc(NC(=O)Cn3nnc(-c4ccccc4)n3)cc2)CC1 | 1.3% | u
Cc1ccc(CNc2nc3ccccc3n3c(C)nnc23)cc1 | -4.0% | -17.7%
O=C(NCc1ccccc1)C(=O)NCC(c1ccc2c(c1)OCO2)N1CCOCC1 (stereo unspecified) | -0.8% | -6.1%
CCSc1nnc2c(n1)OC(CC)N(C(C)=O)c1ccccc1-2 (stereo unspecified) | 4.2% | 1.8%
O=C(c1ccc(Br)o1)N1CCN(Cc2ccc3c(c2)OCO3)CC1 | 5.4% | 11.8%
CCN1CCN(C(=S)c2ccc(Br)cc2)CC1 | 4.1% | 4.3%
CCOC(=O)c1sc2nc(SCC(=O)NCc3ccco3)n(Cc3ccccc3)c(=O)c2c1C | 1.7% | 7.94µM*
CC(C)(C)c1ccc(C(=O)Nc2ccc(Cl)cc2C(=O)c2ccccc2)cc1 | -2.2% | -14.2%
Cc1cccc(C2=NN(c3ccccc3)[C@H](CO)[C@H]2c2ccccc2)c1 | -1.0% | u
CN(C)c1ccc(/C=C/C(=O)c2cccc(Br)c2)cc1 | -1.7% | -3.9%
O=C(NC(=S)Nc1ccccc1N1CCCC1)c1ccc(-c2cccc([N+](=O)[O-])c2)o1 | -9.9% | 5.01µM*
O=C(Nc1nc2ccc(Oc3ccccc3)cc2s1)c1cc([N+](=O)[O-])ccc1N1CCOCC1 | -17.6% | 15.8µM*
Cc1cccc(OCCn2c(CCCO)nc3ccccc32)c1 | 2.5% | 2.7%
C/C(=N\Nc1nc(-c2cc(C)ccc2C)cs1)c1cc2ccccc2oc1=O | u | 25.1µM*
Cc1cccc(C2=NN(c3ccccc3)[C@H](CO)[C@H]2C)c1 | -1.6% | 35.5µM*
CC1Cc2ccccc2N1Cc1nc2scc(-c3cccs3)c2c(=O)[nH]1 (stereo unspecified) | -4.4% | 15.8µM*
SMILES | Cruzain inh Det | Cruzain inh noDet
CCc1ccc2nc(N3CCN(C(=O)c4ccco4)CC3)sc2c1 | -5.0% | 10.7%
O=S(=O)(c1ccccc1)N1CCC2(CCCN(c3cccc(-c4ccccc4)c3)C2)CC1 | 0.4% | u
COc1ccc(CCNc2ccncn2)cc1OC | 4.6% | -3.5%
CCCOc1ccc(/C=C/C(=O)Nc2ccc([N+](=O)[O-])cc2)cc1 | -10.9% | -27.0%
CC1=C(C(=O)Nc2ccccc2)C(c2ccccc2Cl)n2ncc(C(=O)Nc3cccc(C)c3)c2N1 (stereo unspecified) | -5.3% | 20µM*
Cc1ccc2c(c1)c1nnc(SCC(=O)N3CCN(c4ccc(F)cc4)CC3)nc1n2CC(=O)O | 28.2µM* | 7.2%
S[C@@H]1CCCN(Cc2ccccc2)C1 | -3.5% | -2.7%
Cc1ccccc1OCC(=O)Nc1ccc2c(c1)Cc1ccccc1-2 | 0.9% | u
Cc1cccc(C(=O)N/N=C/c2ccncc2)c1 | 0.3% | 3.6%
CCOc1c(Cl)cc(/C=N/NC(N)=S)cc1OC | 2.51µM* | 0.501µM*
CCCn1c(NC(=S)Nc2ccccc2)nc2ccccc21 | 3.8% | 6.3%
O=C(CSc1nc(C2CC2)nc2ccccc12)N1c2ccccc2Sc2ccc(C(F)(F)F)cc21 | 2.4% | 3.98µM*
CSc1ccc(/C=C(/NC(=O)c2ccc(C)cc2)C(=O)Nc2cccc(F)c2)cc1 | -1.4% | 20µM*
CCc1cccc(NC(=O)CSc2nc3c(c(=O)[nH]2)CCCC3)c1 | -1.4% | 25.1µM*
COc1ccc(-c2nn(-c3ccccc3)cc2/C=C/C(=O)OCC(=O)Nc2cccc(C#N)c2)cc1 | -0.4% | 31.6µM*
Cc1nc(N)sc1-c1csc(Nc2ccccn2)n1 | u | 12.6µM*
O=S(=O)(O)F | 5.3% | -0.7%
Cc1c(Cl)cccc1NC(=O)CSc1nc(=O)[nH]c2c1CCCC2 | -0.9% | 1.4%
COC(=O)C1=C(C)Nc2sc(C(N)=O)c(N)c2C1c1ccncc1 (stereo unspecified) | -3.8% | -12.1%
O=C1[C@H]2[C@H]3C=C[C@@H](C4[C@H]3[C@@H]3C(=O)N(CN5CCSCC5)C(=O)[C@H]43)[C@H]2C(=O)N1CN1CCSCC1 (stereo partly specified) | -0.3% | 4.9%
COc1ccc(OC)c(CNC(=O)c2ccc3c(c2)c(C)c(C)n3C)c1 | -1.8% | u
COc1ccc(N2CC(NC(=O)C(c3ccccc3)c3ccccc3)CC2=O)cc1OC (stereo unspecified) | -1.1% | u
CCN(c1cc(C)cc(C)c1)S(=O)(=O)c1nnc(NC(=O)C2CCCCC2)s1 | -4.5% | 14.8%
COc1ccc(-c2nn(CC(=O)Nc3ccc(Cl)c(Cl)c3)c(=O)c3ccccc23)cc1 | -0.5% | 7.94µM*
COc1ccc(OC)c(NC(=O)Cc2c(C)n(C(=O)c3ccc(Cl)cc3)c3ccc(OC)cc23)c1 | 0.8% | -4.5%
SMILES | Cruzain inh Det | Cruzain inh noDet
CCn1c2ccccc2c2cc(/C=N/n3cnnc3)ccc21 | -10.9% | -7.0%
CSCCC(NC(=O)c1ccccc1)C(=O)Nc1ccc(C)cc1 (stereo unspecified) | 0.4% | -17.9%
CCOC(=O)c1ccc(NS(=O)(=O)c2cn(C)c(C)n2)cc1 | -0.2% | 12.3%
CCN(CC)c1ccc(S(=O)(=O)Nc2cc(Cl)ccc2Cl)cc1NC(=S)NC(=O)C1CCCC1 | -2.1% | 31.6µM*
CC(=O)O[C@@H]1CC[C@]2(C)C(=C[C@@H]([C@@H]3C=C4C[C@@H](OC(C)=O)CC[C@]4(C)C4=C3[C@H]3C[C@@H]5O[C@@]6(CC[C@H](C)CO6)[C@@H](C)[C@@H]5[C@@]3(C)CC4)C3=C2CC[C@@]2(C)[C@H]4[C@@H](C)[C@]5(CC[C@H](C)CO5)O[C@@H]4C[C@H]32)C1 | -0.5% | 9.6%
CCCNC(=O)c1cnc2sc(N3CCCCCC3)nn2c1=O | -7.7% | -3.9%
CCC(C)C(=O)Nc1nc(C)c(-c2csc(Nc3ccccc3OC)n2)s1 (stereo unspecified) | -2.3% | u
CCOC(=O)C1=C(C)NC(=S)NC1c1ccc(-c2ccc(Cl)cc2)o1 (stereo unspecified) | -3.8% | u
CCOC(=O)c1ccccc1NS(=O)(=O)c1ccc(N2CCCCS2(=O)=O)cc1 | -6.3% | u
COc1ccc(NC(=O)c2c(C)oc3ccc(O)c(CN4CCN(Cc5ccccc5)CC4)c23)cc1 | -6.7% | -17.5%
CCOc1ccc(NCc2nnc(SCC(=O)Nc3nc(-c4ccccc4)cs3)n2-c2ccccc2)cc1 | 0.5% | 25.1µM*
O=C(Nc1nc(-c2ccc3c(c2)OCCO3)cs1)c1ccc(S(=O)(=O)N2CCCCC2)cc1 | -0.7% | 12.6µM*
COc1ccc(CNC(=O)CCCn2c(=O)c3cccn3c3ccc(F)cc32)cc1OC | -6.5% | -4.3%
N#C/C(=C\c1cn(Cc2ccc(C#N)cc2)c2ccccc12)C(=O)NCc1cccs1 | -2.9% | u
N#Cc1c(NC(=O)C(F)(F)F)sc2c3c(=O)c4ccccc4c(=O)c=3oc3ccccc3c12 | 4.9% | -14.1%
Cc1cc(NC(=O)Nc2nc3c(s2)CCCCCC3)ccc1Br | -1.1% | 12.2%
COc1ccc2nc(SCC(=O)Nc3ccc(S(=O)(=O)N4CCCC4)cc3)c(C#N)cc2c1 | -1.9% | 12.6µM*
CC(C)(CO)Nc1nc(Nc2ccccc2)nc(Nc2ccccc2)n1 | -13.9% | -1.9%
CC(C)(C)NC(=O)NC(=O)COC(=O)c1cccc(F)c1 | -4.2% | -7.0%
CCCCn1c(O)c(/C=C2\C=NN=C2c2ccccc2)sc1=S | -3.8% | u

Source: PubChem
